Results: PubChem BioAssay AID1159580 (chemical genetic matrix, 2015)
Where “and” joins values, the source holds several entries; their conditions need not be identical. Equal entries are not always repeated. Hit rate of the full screen: of about 5,500 compounds, about 2,000 (36%) were called active. About 18% were inconclusive and are not listed. No stated cut-off is given here; in the data, active means normalized growth mostly below about 0.91 (no sharp cut-off); inconclusive means no clear call, values can overlap the other calls; inactive means mostly above about 0.92. The list shows a part of the results.

Assay: chemical genetic growth profiling, strain panel (AID 1159580);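 further: tested at 20 µM; growth read once vehicle control cultures reached saturation at 30 °C; 1 = growth at the plate median or of vehicle wells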
Conditions: S. cerevisiae deletion strains, growth OD

COc1cc2c(cc1OC)C(=O)C(CC1CCN(Cc3ccccc3)CC1)C2 (stereo not given)
normalized growth (locus YAL013W, strain DEP1, stronger effect = lower value): 0.953 (inactive)
normalized growth (locus YAL021C, strain ccr4, stronger effect = lower value): 0.942 (inactive)
normalized growth (locus YAL026C, strain drs2, stronger effect = lower value): 0.606 (active)
normalized growth (locus YAL030W, strain snc1, stronger effect = lower value): 1.01 (inactive)
normalized growth (locus YBL061C, strain skt5, stronger effect = lower value): 0.974 (inactive)
normalized growth (locus YBR009C, strain hhf1, stronger effect = lower value): 0.975 (inactive)
normalized growth (locus YBR021W, strain FUR4, stronger effect = lower value): 1.03 (inactive)
normalized growth (locus YBR023C, strain chs3, stronger effect = lower value): 0.988 (inactive)
normalized growth (locus YBR171W, strain sec66, stronger effect = lower value): 1.03 (inactive)
normalized growth (locus YBR229C, strain ROT2, stronger effect = lower value): 1.01 (inactive)
normalized growth (locus YBR279W, strain paf1, stronger effect = lower value): 0.972 (inactive)
normalized growth (locus YCL011C, strain gbp2, stronger effect = lower value): 0.978 (inactive)
normalized growth (locus YCL016C, strain dcc1, stronger effect = lower value): 0.986 (inactive)
normalized growth (locus YCL029C, strain bik1, stronger effect = lower value): 0.989 (inactive)
normalized growth (locus YCL061C, strain MRC1, stronger effect = lower value): 0.967 (inactive)
normalized growth (locus YCL069W, strain vba3, stronger effect = lower value): 1.02 (inactive)
normalized growth (locus YCR088W, strain abp1, stronger effect = lower value): 1.01 (inactive)
normalized growth (locus YDL005C, strain med2, stronger effect = lower value): 1.03 (inactive)
normalized growth (locus YDL035C, strain GPR1, stronger effect = lower value): 0.869 (inactive)
normalized growth (locus YDL040C, strain nat1, stronger effect = lower value): 0.981 (inactive)
normalized growth (locus YDL074C, strain BRE1, stronger effect = lower value): 0.734 (active)
normalized growth (locus YDL101C, strain DUN1, stronger effect = lower value): 0.948 (inactive)
normalized growth (locus YDL134C, strain PPH21, stronger effect = lower value): 0.798 (active)
normalized growth (locus YDL185W, strain tfp1, stronger effect = lower value): 0.998 (inactive)
normalized growth (locus YDL192W, strain arf1, stronger effect = lower value): 0.926 (inactive)
normalized growth (locus YDR001C, strain nth1, stronger effect = lower value): 1.02 (inactive)
normalized growth (locus YDR069C, strain doa4, stronger effect = lower value): 0.935 (inactive)
normalized growth (locus YDR101C, strain arx1, stronger effect = lower value): 0.904 (active)
normalized growth (locus YDR137W, strain rgp1, stronger effect = lower value): 0.627 (active)
normalized growth (locus YDR150W, strain NUM1, stronger effect = lower value): 0.977 (inactive)
normalized growth (locus YDR159W, strain sac3, stronger effect = lower value): 0.953 (inactive)
normalized growth (locus YDR162C, strain NBP2, stronger effect = lower value): 0.807 (active)
normalized growth (locus YDR195W, strain ref2): 1.08 (inactive)
normalized growth (locus YDR297W, strain sur2, stronger effect = lower value): 0.989 (inactive)
normalized growth (locus YDR318W, strain mcm21, stronger effect = lower value): 0.913 (active)
normalized growth (locus YDR334W, strain swr1, stronger effect = lower value): 1.02 (inactive)
normalized growth (locus YDR335W, strain msn5, stronger effect = lower value): 0.999 (inactive)
normalized growth (locus YDR388W, stronger effect = lower value): 0.998 (inactive)
normalized growth (locus YDR392W, strain spt3, stronger effect = lower value): 1.09 (inactive)
normalized growth (locus YDR502C, strain sam2, stronger effect = lower value): 0.834 (active)
normalized growth (locus YEL003W, strain gim4, stronger effect = lower value): 0.988 (inactive)
normalized growth (locus YEL037C, strain rad23, stronger effect = lower value): 1.02 (inactive)
normalized growth (locus YEL061C, strain CIN8 (second series), stronger effect = lower value): 1.04 (inactive)
normalized growth (locus YEL061C, strain CIN8, stronger effect = lower value): 1.06 (inactive)
normalized growth (locus YER015W, strain faa2, stronger effect = lower value): 0.947 (inactive)
normalized growth (locus YER016W, strain bim1, stronger effect = lower value): 1 (inactive)
normalized growth (locus YER110C, stronger effect = lower value): 0.992 (inactive)
normalized growth (locus YER111C, strain swi4, stronger effect = lower value): 1.02 (inactive)
normalized growth (locus YER155C, strain BEM2 (second series), stronger effect = lower value): 1.02 (inactive)
normalized growth (locus YER155C, strain BEM2, stronger effect = lower value): 1.01 (inactive)
normalized growth (locus YER167W, strain BCK2, stronger effect = lower value): 0.829 (active)
normalized growth (locus YFR010W, strain ubp6, stronger effect = lower value): 1.03 (inactive)
normalized growth (locus YGL078C, strain dbp3, stronger effect = lower value): 0.976 (inactive)
normalized growth (locus YGL086W, strain mad1, stronger effect = lower value): 0.954 (inactive)
normalized growth (locus YGL167C, strain pmr1, stronger effect = lower value): 0.961 (inactive)
normalized growth (locus YGL173C, strain kem1, stronger effect = lower value): 1.01 (inactive)
normalized growth (locus YGL227W, strain vid30, stronger effect = lower value): 1.06 (inactive)
normalized growth (locus YGL240W, strain doc1, stronger effect = lower value): 0.994 (inactive)
normalized growth (locus YGL248W, strain PDE1, stronger effect = lower value): 0.818 (active)
normalized growth (locus YGL253W, strain hxk2, stronger effect = lower value): 0.891 (active)
normalized growth (locus YGR078C, strain PAC10, stronger effect = lower value): 0.821 (active)
normalized growth (locus YGR135W, strain pre9, stronger effect = lower value): 0.787 (active)
normalized growth (locus YGR229C, strain SMI1, stronger effect = lower value): 0.523 (active)
normalized growth (locus YGR252W, strain gcn5, stronger effect = lower value): 0.742 (active)
normalized growth (locus YHR013C, strain ard1, stronger effect = lower value): 0.955 (inactive)
normalized growth (locus YHR027C, strain rpn1, stronger effect = lower value): 0.99 (inactive)
normalized growth (locus YHR030C, strain SLT2, stronger effect = lower value): 0.94 (inactive) and 0.973 (inactive)
normalized growth (locus YHR079C, strain IRE1 (second series), stronger effect = lower value): 0.951 (inactive)
normalized growth (locus YHR079C, strain IRE1, stronger effect = lower value): 0.949 (inactive)
normalized growth (locus YHR094C, strain hxt1, stronger effect = lower value): 1 (inactive)
normalized growth (locus YHR129C, strain ARP1, stronger effect = lower value): 0.876 (active)
normalized growth (locus YHR142W, strain chs7, stronger effect = lower value): 0.919 (inactive)
normalized growth (locus YHR200W, strain rpn10, stronger effect = lower value): 0.973 (inactive)
normalized growth (locus YIL066C, strain RNR3, stronger effect = lower value): 0.896 (inactive)
normalized growth (locus YIL073C, strain SPO22, stronger effect = lower value): 0.904 (inactive)
normalized growth (locus YIL125W, strain kgd1, stronger effect = lower value): 1.01 (inactive)
normalized growth (locus YIR030C, strain dcg1, stronger effect = lower value): 0.985 (inactive)
normalized growth (locus YJL092W, strain hpr5, stronger effect = lower value): 1.02 (inactive)
normalized growth (locus YJL095W, strain BCK1 (second series), stronger effect = lower value): 0.994 (inactive)
normalized growth (locus YJL095W, strain BCK1, stronger effect = lower value): 0.657 (active) and 1.01 (inactive)
normalized growth (locus YJL115W, strain asf1, stronger effect = lower value): 1.02 (inactive)
normalized growth (locus YJL129C, strain trk1, stronger effect = lower value): 0.896 (inactive)
normalized growth (locus YJL134W, strain LCB3, stronger effect = lower value): 0.996 (inactive)
normalized growth (locus YJL154C, strain vps35, stronger effect = lower value): 1.01 (inactive)
normalized growth (locus YJL164C, strain tpk1, stronger effect = lower value): 1 (inactive)
normalized growth (locus YJL166W, strain qcr8, stronger effect = lower value): 0.931 (inactive)
normalized growth (locus YJL168C, strain set2, stronger effect = lower value): 0.998 (inactive)
normalized growth (locus YJL187C, strain SWE1 (second series), stronger effect = lower value): 0.849 (active)
normalized growth (locus YJL187C, strain SWE1, stronger effect = lower value): 0.975 (inactive)
normalized growth (locus YJR043C, strain POL32, stronger effect = lower value): 0.872 (inactive)
